Laboratory results from PMC7862700, “An all-to-all approach to the identification of sequence-specific readers for epigenetic DNA modifications on cytosine”.

What was measured:
Test in all cases: DAPPL (digital affinity profiling via proximity ligation, sequencing); 10 mM Tris-HCl pH 7.5, 50 mM NaCl, 1 mM DTT, 4% glycerol, room temperature, 30 min; GST-TFs on glutathione beads, 16-mer random dsDNA library, 0.1% formaldehyde crosslink after washing; high values mean tight binding
FLI1 = target: T1, FLI1 (Homo sapiens, UniProt Q01543 1-452); conditions: protein: recombinant; tags: N-terminal GST; dsDNA, one strand shown
T1 sequence: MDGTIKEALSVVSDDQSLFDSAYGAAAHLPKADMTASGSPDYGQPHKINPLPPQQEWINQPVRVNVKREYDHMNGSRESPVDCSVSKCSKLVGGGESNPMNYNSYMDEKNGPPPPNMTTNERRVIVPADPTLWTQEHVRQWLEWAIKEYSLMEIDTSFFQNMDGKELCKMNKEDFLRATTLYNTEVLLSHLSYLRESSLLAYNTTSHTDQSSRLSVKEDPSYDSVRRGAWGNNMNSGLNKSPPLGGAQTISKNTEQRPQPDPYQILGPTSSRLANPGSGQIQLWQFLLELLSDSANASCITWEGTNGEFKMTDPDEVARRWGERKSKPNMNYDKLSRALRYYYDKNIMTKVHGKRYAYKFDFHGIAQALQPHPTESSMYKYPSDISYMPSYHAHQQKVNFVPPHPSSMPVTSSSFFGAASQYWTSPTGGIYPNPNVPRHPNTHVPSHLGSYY
Outline: (§1)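 Pools of DNA-barcoded human transcription factors, expressed in yeast as GST fusions on glutathione beads and combined with a tag-only sample, were incubated with 200 nmole of a 16-mer random double-stranded DNA library. Incubation took 30 min at room temperature in Tris/NaCl/DTT/glycerol buffer and was followed by washing, 0.1% formaldehyde crosslinking, proximity ligation (BsaI/T4 ligase, 1 h, 37 °C), PCR amplification and sequencing on an Illumina NextSeq500. Binding signal is the ratio of a hexamer's read frequency for a factor to its frequency for the tag-only sample.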

ELK1 = target: T2, ELK1 (Homo sapiens, UniProt P19419 1-428); conditions: protein: recombinant; tags: N-terminal GST; dsDNA, one strand shown
T2 sequence: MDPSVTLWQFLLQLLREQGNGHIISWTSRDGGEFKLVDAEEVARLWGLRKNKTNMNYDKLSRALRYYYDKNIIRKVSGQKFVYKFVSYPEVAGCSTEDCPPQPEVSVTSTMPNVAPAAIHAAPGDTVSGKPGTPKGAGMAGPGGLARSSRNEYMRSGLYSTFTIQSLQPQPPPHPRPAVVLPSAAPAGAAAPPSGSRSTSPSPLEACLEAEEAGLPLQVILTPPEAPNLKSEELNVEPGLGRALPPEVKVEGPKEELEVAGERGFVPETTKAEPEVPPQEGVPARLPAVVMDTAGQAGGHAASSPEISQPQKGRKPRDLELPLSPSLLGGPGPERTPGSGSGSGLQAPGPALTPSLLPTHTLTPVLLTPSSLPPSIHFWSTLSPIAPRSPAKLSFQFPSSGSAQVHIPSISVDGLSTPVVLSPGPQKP
Outline: as §1

GABPA = target: T3, GABPA (Homo sapiens, UniProt Q06546 1-454); conditions: protein: recombinant; tags: N-terminal GST; dsDNA, one strand shown
T3 sequence: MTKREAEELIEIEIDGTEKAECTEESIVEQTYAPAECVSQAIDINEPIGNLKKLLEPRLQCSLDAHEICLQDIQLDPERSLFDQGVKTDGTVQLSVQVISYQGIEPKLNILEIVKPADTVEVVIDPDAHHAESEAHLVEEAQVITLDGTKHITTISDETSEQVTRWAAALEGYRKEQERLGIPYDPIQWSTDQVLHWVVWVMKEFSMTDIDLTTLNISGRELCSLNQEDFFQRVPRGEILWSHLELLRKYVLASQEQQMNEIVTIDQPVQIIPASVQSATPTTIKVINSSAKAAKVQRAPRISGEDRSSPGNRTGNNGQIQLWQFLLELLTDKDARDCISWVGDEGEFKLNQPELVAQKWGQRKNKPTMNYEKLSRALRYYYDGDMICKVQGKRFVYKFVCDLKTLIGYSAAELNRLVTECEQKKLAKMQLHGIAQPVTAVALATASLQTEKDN
Outline: as §1

ERG = target: T4, ERG (Homo sapiens, UniProt P11308 1-479); conditions: protein: recombinant; tags: N-terminal GST; dsDNA, one strand shown
T4 sequence: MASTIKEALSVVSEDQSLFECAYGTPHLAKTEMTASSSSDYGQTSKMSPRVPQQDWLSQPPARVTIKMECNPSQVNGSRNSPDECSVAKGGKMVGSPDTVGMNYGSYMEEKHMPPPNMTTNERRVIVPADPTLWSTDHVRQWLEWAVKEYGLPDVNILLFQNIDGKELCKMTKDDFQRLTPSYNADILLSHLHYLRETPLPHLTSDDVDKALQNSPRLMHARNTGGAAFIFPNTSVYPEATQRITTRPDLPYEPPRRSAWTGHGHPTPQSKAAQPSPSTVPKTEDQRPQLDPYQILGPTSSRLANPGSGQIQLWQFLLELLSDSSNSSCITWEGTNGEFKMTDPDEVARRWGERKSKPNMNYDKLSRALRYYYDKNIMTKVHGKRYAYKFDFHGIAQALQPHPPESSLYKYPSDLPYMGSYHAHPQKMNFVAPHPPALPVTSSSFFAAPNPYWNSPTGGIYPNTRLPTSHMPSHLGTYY
Outline: as §1

ELF1 = ELF1 (Homo sapiens, UniProt P32519 1-619); conditions: protein: recombinant; tags: N-terminal GST; dsDNA, one strand shown
ELF1, sequence (P32519 whole entry): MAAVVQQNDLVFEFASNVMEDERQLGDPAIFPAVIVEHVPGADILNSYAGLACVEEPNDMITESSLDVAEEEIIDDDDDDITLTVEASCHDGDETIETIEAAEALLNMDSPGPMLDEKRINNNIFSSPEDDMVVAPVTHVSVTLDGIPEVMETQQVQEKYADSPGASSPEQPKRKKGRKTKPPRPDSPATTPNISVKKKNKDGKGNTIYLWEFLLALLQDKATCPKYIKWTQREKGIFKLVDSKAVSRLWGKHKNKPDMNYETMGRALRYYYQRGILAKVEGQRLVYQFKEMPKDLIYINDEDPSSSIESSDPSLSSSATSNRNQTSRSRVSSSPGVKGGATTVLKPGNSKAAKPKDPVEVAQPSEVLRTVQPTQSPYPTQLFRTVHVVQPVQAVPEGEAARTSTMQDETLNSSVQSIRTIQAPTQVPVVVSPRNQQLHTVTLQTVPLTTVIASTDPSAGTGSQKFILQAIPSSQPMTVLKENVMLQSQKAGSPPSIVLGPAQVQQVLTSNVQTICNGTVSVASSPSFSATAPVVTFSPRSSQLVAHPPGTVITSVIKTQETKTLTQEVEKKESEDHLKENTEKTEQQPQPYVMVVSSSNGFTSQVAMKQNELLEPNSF
Outline: as §1

EHF = target: T5, EHF (Homo sapiens, UniProt Q9NZC4 1-300); conditions: protein: recombinant; tags: N-terminal GST; dsDNA, one strand shown
T5 sequence: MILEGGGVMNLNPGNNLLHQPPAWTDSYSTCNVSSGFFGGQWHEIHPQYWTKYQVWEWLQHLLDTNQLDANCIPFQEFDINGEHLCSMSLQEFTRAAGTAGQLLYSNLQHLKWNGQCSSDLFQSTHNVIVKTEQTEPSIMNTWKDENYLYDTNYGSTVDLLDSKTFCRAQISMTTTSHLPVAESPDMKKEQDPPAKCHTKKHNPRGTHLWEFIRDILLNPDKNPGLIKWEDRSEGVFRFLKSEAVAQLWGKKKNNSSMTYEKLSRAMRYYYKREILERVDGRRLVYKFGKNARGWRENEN
Outline: as §1

SPI1 = SPI1 (Homo sapiens, UniProt P17947 1-270); conditions: protein: recombinant; tags: N-terminal GST; dsDNA, one strand shown
Outline: as §1

SPIB = SPIB (Homo sapiens, UniProt Q01892 1-262); conditions: protein: recombinant; tags: N-terminal GST; dsDNA, one strand shown
SPIB, sequence (Q01892 whole entry): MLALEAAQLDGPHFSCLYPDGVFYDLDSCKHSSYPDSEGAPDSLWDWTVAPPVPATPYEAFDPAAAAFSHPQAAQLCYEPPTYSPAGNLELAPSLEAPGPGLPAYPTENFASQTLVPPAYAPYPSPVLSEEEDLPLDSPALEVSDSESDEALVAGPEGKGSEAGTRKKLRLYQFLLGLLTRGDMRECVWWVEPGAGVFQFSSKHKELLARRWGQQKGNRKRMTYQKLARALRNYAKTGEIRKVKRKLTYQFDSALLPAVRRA
Outline: as §1

ELK3 = target: T6, ELK3 (Homo sapiens, UniProt P41970 1-407); conditions: protein: recombinant; tags: N-terminal GST; dsDNA, one strand shown
T6 sequence: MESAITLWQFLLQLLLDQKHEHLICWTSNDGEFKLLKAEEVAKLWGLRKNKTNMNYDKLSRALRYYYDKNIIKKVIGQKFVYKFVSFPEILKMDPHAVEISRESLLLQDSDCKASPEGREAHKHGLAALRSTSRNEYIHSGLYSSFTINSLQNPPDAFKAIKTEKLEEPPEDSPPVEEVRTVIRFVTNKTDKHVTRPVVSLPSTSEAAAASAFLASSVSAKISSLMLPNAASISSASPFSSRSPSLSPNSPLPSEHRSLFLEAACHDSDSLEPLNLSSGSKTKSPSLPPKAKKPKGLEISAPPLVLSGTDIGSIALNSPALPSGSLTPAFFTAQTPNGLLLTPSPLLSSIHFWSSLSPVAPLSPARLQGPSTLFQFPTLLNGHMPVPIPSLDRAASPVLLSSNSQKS
Outline: as §1

FEV = target: T7, FEV (Homo sapiens, UniProt Q99581 1-238); conditions: protein: recombinant; tags: N-terminal GST; dsDNA, one strand shown
T7 sequence: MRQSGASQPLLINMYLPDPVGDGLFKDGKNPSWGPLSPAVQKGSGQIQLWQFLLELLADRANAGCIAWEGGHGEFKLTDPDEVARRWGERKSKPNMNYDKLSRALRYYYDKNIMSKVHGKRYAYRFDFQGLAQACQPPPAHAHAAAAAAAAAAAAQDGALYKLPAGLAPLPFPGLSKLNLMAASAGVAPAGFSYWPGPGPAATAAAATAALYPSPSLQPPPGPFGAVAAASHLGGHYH
Outline: as §1

ETV5 = ETV5 (Homo sapiens, UniProt P41161 1-510); conditions: protein: recombinant; tags: N-terminal GST; dsDNA, one strand shown
ETV5, sequence (P41161 whole entry): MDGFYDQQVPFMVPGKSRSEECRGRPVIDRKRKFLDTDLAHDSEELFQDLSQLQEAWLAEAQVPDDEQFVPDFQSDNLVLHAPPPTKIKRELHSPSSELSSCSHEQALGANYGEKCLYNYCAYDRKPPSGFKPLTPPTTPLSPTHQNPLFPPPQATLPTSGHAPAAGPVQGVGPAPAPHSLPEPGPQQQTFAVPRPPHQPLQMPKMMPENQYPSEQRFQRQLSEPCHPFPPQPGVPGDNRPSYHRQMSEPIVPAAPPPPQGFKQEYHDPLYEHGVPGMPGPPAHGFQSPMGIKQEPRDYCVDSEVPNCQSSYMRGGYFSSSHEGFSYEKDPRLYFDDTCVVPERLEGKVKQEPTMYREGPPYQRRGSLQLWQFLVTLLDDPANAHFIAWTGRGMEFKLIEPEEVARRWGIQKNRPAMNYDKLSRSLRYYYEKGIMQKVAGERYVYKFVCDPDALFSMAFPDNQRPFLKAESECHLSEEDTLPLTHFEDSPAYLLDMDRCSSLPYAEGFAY
Outline: as §1

HSF1 = HSF1 (Homo sapiens, UniProt Q00613 1-529); conditions: protein: recombinant; tags: N-terminal GST; chain copies: 3; dsDNA, one strand shown
HSF1, sequence (Q00613 whole entry): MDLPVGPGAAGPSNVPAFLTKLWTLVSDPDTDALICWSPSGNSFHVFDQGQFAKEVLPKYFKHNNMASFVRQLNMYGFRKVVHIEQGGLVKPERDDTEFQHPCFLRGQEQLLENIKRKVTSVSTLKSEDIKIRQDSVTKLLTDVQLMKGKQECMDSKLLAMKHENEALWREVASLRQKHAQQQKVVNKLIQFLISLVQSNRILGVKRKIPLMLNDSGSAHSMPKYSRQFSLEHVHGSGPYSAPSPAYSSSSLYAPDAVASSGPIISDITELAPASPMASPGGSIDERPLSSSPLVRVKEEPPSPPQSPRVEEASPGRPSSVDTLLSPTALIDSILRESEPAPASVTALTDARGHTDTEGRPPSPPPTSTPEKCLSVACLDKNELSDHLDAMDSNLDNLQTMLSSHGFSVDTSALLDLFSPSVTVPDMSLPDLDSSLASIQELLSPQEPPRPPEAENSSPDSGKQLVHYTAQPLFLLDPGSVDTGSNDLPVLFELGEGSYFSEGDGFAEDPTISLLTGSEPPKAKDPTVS
Outline: as §1

SPIC = target: T8, SPIC (Homo sapiens, UniProt Q8N5J4 1-248); conditions: protein: recombinant; tags: N-terminal GST; dsDNA, one strand shown
T8 sequence: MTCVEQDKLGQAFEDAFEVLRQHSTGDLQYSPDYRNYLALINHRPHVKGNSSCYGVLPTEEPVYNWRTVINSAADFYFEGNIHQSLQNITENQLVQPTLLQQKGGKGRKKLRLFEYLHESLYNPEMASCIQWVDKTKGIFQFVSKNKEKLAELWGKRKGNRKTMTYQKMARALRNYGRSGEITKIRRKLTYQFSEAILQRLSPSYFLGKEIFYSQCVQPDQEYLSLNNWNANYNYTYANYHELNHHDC
Outline: as §1

ELF4 = ELF4 (Homo sapiens, UniProt Q99607 1-663); conditions: protein: recombinant; tags: N-terminal GST; dsDNA, one strand shown
ELF4, sequence (Q99607 whole entry): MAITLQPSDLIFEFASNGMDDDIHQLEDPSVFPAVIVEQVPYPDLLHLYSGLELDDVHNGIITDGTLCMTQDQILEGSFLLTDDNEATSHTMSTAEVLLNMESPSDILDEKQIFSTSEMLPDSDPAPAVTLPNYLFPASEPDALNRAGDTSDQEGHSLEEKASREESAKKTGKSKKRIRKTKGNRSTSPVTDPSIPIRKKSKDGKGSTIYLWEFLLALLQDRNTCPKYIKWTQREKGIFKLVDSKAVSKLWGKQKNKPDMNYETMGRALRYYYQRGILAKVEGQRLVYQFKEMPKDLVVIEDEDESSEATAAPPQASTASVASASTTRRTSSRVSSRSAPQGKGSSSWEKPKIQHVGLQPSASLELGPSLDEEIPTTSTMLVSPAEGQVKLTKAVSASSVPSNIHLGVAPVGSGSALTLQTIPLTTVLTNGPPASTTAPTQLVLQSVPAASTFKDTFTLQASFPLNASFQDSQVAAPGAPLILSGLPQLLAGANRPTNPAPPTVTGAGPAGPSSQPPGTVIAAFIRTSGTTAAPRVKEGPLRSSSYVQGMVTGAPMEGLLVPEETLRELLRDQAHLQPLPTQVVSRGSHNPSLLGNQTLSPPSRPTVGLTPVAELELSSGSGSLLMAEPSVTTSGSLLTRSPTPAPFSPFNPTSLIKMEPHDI
Outline: as §1

ELK4 = target: T9, ELK4 (Homo sapiens, UniProt P28324-2 1-405); conditions: protein: recombinant; tags: N-terminal GST; dsDNA, one strand shown
T9 sequence: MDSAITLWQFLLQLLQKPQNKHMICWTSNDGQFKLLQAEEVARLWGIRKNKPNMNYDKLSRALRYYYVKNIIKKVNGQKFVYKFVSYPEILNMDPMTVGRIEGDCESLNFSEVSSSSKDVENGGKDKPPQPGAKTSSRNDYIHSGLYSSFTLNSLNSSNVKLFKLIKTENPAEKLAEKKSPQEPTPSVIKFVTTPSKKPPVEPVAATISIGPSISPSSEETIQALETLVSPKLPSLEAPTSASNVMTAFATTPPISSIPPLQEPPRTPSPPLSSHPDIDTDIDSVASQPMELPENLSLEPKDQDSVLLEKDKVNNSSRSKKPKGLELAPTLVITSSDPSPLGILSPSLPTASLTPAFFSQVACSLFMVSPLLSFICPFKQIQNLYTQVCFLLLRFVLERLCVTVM
Outline: as §1

ETV2 = target: T10, ETV2 (Homo sapiens, UniProt O00321 1-342); conditions: protein: recombinant; tags: N-terminal GST; dsDNA, one strand shown
T10 sequence: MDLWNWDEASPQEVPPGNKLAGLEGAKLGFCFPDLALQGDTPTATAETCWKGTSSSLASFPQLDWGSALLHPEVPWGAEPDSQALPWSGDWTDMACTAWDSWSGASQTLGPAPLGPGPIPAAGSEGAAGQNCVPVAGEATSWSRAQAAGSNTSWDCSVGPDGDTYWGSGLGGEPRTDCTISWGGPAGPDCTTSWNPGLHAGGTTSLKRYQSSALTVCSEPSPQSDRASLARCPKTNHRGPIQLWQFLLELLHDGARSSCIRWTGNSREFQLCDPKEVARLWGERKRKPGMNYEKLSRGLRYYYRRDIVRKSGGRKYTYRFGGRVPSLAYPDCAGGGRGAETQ
Outline: as §1

ELF3 = target: T11, ELF3 (Homo sapiens, UniProt P78545 1-371); conditions: protein: recombinant; tags: N-terminal GST; dsDNA, one strand shown
T11 sequence: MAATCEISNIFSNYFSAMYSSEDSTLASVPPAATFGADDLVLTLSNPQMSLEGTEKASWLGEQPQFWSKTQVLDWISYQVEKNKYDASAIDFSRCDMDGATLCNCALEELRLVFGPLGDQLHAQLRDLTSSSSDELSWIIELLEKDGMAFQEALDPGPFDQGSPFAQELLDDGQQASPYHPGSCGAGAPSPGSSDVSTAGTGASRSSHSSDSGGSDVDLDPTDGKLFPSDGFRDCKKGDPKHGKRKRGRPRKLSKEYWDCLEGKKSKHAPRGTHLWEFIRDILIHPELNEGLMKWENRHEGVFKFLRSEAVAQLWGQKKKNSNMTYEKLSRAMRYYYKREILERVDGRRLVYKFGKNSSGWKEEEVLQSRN
Outline: as §1

CRX = CRX (Homo sapiens, UniProt O43186 1-299); conditions: protein: recombinant; tags: N-terminal GST; dsDNA, one strand shown
CRX, sequence (O43186 whole entry): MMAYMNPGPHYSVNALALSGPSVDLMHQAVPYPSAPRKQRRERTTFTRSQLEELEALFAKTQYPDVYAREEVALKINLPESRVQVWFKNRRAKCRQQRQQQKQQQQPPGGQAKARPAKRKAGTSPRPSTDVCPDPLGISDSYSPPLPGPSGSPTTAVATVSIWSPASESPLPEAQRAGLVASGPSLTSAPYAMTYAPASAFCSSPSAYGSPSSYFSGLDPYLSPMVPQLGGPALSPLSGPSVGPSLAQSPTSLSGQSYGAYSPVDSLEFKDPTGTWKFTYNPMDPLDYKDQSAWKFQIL
Outline: as §1

ETV1 = ETV1 (Homo sapiens, UniProt P50549 1-477); conditions: protein: recombinant; tags: N-terminal GST; dsDNA, one strand shown
ETV1, sequence (P50549 whole entry): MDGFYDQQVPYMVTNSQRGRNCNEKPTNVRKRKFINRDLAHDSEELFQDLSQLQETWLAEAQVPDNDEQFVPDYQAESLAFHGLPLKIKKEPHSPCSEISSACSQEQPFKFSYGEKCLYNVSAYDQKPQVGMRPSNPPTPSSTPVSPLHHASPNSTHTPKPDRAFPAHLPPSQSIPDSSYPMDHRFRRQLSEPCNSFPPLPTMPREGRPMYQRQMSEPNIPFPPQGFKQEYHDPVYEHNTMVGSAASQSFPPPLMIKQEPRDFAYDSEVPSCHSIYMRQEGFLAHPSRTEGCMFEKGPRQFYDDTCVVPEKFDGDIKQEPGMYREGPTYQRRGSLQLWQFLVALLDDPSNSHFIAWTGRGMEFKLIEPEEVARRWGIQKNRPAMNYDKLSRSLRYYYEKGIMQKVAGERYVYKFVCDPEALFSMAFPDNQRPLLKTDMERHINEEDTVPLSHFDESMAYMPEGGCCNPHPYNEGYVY
Outline: as §1

TCATCA
binding signal (FLI1): 1.18 fold enrichment (6-mer frequency, TF over GST control)
binding signal (ELK1): 1.16 fold enrichment (6-mer frequency, TF over GST control)
binding signal (GABPA): 1.17 fold enrichment (6-mer frequency, TF over GST control)
binding signal (ERG): 1.13 fold enrichment (6-mer frequency, TF over GST control)
binding signal (ELF1): 1.14 fold enrichment (6-mer frequency, TF over GST control)
binding signal (EHF): 1.09 fold enrichment (6-mer frequency, TF over GST control)
binding signal (SPI1): 1.1 fold enrichment (6-mer frequency, TF over GST control)
binding signal (SPIB): 1.14 fold enrichment (6-mer frequency, TF over GST control)
binding signal (ELK3): 1.18 fold enrichment (6-mer frequency, TF over GST control)
binding signal (FEV): 1.12 fold enrichment (6-mer frequency, TF over GST control)
binding signal (ETV5): 1.09 fold enrichment (6-mer frequency, TF over GST control)
binding signal (HSF1): 1.06 fold enrichment (6-mer frequency, TF over GST control)
binding signal (SPIC): 1.16 fold enrichment (6-mer frequency, TF over GST control)
binding signal (ELF4): 1.18 fold enrichment (6-mer frequency, TF over GST control)
binding signal (ELK4): 1.26 fold enrichment (6-mer frequency, TF over GST control)
binding signal (ETV2): 1.07 fold enrichment (6-mer frequency, TF over GST control)
binding signal (ELF3): 1.07 fold enrichment (6-mer frequency, TF over GST control)
binding signal (CRX): 1.07 fold enrichment (6-mer frequency, TF over GST control)
binding signal (ETV1): 1.06 fold enrichment (6-mer frequency, TF over GST control)
